Data published in PubChem BioAssay (NCATS).
Records with an inconclusive call do not appear. Active and inactive are the calls of the source. Unless noted, how the calls were made is not given here.

Tests used:
[1] = Immunotoxin (HA22) sensitization/mitigation study. Vehicle arm (PBS) (AID 1159510); further: potency means the concentration at half of the fitted maximal effect
[2] = High-throughput drug toxicity screening in the BPDCN cell line Gen2.2 (AID 1224824); conditions: Gen2.2 BPDCN cells; at 45.8 µM (top of the series);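 further: cells exposed to compounds for 48 h before reading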
In short: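 Readout is ATP luminescence from Gen2.2 cells after two days of drug exposure in serum-containing medium at 37 °C. Values express percent activity, with vehicle defining full signal and 9.2 uM bortezomib defining zero.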

[3] = High-throughput drug toxicity screening in the BPDCN cell line Cal-1 (AID 1224825); conditions: Cal-1 BPDCN cell viability, qHTS; at 45.8 µM (top of the series);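 further: cells exposed to compounds for 48 h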
In short: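 Viability of the BPDCN line Cal-1 is measured as ATP-based luminescence (CellTiter-Glo) following 48 h incubation with compounds. Percent activity uses DMSO-treated wells as 100% and 9.2 uM bortezomib as 0%.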

[4] = qHTS assay for measurement of the activity of small molecule inhibitors on Zika virus induced Caspase-3 activity in human iPSC derived neural progenitor cells (hNPCs) (AID 1224857; active means well fitted curve in the direction sought with a large enough effect; an effect the other way counts as inactive or inconclusive; further: % of control where 0% means no effect; nearly all actives have a fitted effect of over 65% in size)
In short: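 Human iPSC-derived neural progenitor cells pretreated 1 hr with compounds, then infected with Zika virus (2 FFU/cell) for 6 hours at 37 C. Caspase-3/7 measured by Caspase-Glo luminescence; % inhibition calculated from induction scaled to uninfected (0%) and infected (100%) wells.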

[5] = qHTS assay for measurement of the activity of small molecule inhibitors on Zika virus induced Caspase-3 activity in human astrocytoma cells (AID 1224859; active means well fitted curve in the direction sought with a large enough effect; an effect the other way counts as inactive or inconclusive;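 further: plate controls were ZIKV-infected untreated cells for no effect and uninfected cells for full effect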)
In short: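 SNB-19 astrocytoma cells, 250/well, pretreated 1 h with compounds, then Zika virus at 2 FFU/cell for 6 h at 37 C; Caspase-Glo 3/7 luminescence after 30 min; percent inhibition normalised to uninfected and infected controls.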

[6] = qHTS Screen of the MIPE 4.0 Collection Against Ewings Sarcoma (RDES) (AID 1259252; active means well fitted curve in the direction sought with a large enough effect; an effect the other way counts as inactive or inconclusive; further: nearly all actives have a fitted effect of over 35% in size; further: potency means the concentration at half of the fitted maximal effect)
In short: (§1)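 Measured: ATP luminescence (CellTiter-Glo) 10 min after reagent addition, following 48 h drug treatment. Relative luciferase units converted to percent activity, with no-cell wells as full and DMSO wells as zero inhibition.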

[7] = qHTS Screen of the MIPE 4.0 Collection Against Ewings Sarcoma (TC71) (AID 1259253; active means well fitted curve in the direction sought with a large enough effect; an effect the other way counts as inactive or inconclusive; further: nearly all actives have a fitted effect of over 40% in size; further: potency means the concentration at half of the fitted maximal effect)
In short: as §1

[8] = qHTS Screen of the MIPE 4.0 Collection Against Ewings Sarcoma (EW8) (AID 1259255; active means well fitted curve in the direction sought with a large enough effect; an effect the other way counts as inactive or inconclusive; further: nearly all actives have a fitted effect of over 35% in size; further: potency means the concentration at half of the fitted maximal effect;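 on viability: 100% = DMSO-treated cells and 0% = medium-only wells without cells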)
In short: as §1

[9] = qHTS Screen of the MIPE 4.0 Collection Against Ewings Sarcoma (TC32) (AID 1259256; active means well fitted curve in the direction sought with a large enough effect; an effect the other way counts as inactive or inconclusive; further: nearly all actives have a fitted effect of over 45% in size; further: potency means the concentration at half of the fitted maximal effect)
In short: as §1

[10] = Identifying Small Molecule Inhibitors of Pancreatic Cancer Stem Cells (SN12C, Adherent) (AID 1259358; active means well fitted curve in the direction sought with a large enough effect; an effect the other way counts as inactive or inconclusive;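 further: cell survival measured after 48 h of compound exposure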; further: potency means the concentration at half of the fitted maximal effect)
In short: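 After a 4 h attachment period, compounds were pinned into wells and cultures held 48 h under standard incubator conditions. Viability was then measured as CellTiter-Glo luminescence following 10 min at room temperature.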

[11] = Immunotoxin (SS1P) sensitization/mitigation study. Vehicle arm (DMEM) (AID 1159513); further: potency means the concentration at half of the fitted maximal effect
[12] = Identifying Small Molecule Inhibitors of Pancreatic Cancer Stem Cells (A2780, Spheroid) (AID 1259357; active means well fitted curve in the direction sought with a large enough effect; an effect the other way counts as inactive or inconclusive;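 further: spheroids pre-formed over 14 days in stem cell medium on hydrogel; compound exposure lasted 48 h before the ATP luminescence read; 100% = DMSO treated cells and 0% = wells without cells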); conditions: Potency: A2780 spheroid viability
In short: (§2)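 Adherent (2D) versus sphere (3D) formats; spheres generated 14 d in SCM beforehand. Compound transferred by pin tool after 4 h, 48 h incubation, CellTiter-Glo endpoint.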

[13] = Identifying Small Molecule Inhibitors of Pancreatic Cancer Stem Cells (SN12C, Spheroid) (AID 1259360; active means well fitted curve in the direction sought with a large enough effect; an effect the other way counts as inactive or inconclusive; further: potency means the concentration at half of the fitted maximal effect;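 on viability (% of control): 100% = DMSO-treated cells and 0% = wells without cells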); conditions: Potency: SN12C spheroid viability
In short: as §2

[14] = Identifying Small Molecule Inhibitors of Pancreatic Cancer Stem Cells (Panc1, Spheroid) (AID 1259359; active means well fitted curve in the direction sought with a large enough effect; an effect the other way counts as inactive or inconclusive;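 further: potency means the concentration at half of the fitted maximal effect; compound exposure lasted 48 h before reading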); conditions: Panc1 spheroid cancer stem cell viability
In short: as §2

Cc1ccccc1-n1c(Cn2cnc3c(N)ncnc32)nc2cccc(C)c2c1=O
Potency [1]: 23.5 µM (active) | cell viability, % of control (lower = more cytotoxic) [2]: 68.3% | viability (% of control) [3]: 9.3% | Potency [4]: inactive | Potency [5]: inactive | Potency [6]: 1.18 µM (active) | Potency [7]: 1.87 µM (active) | Potency [8]: 5.26 µM (active) | Potency [9]: 0.833 µM (active) | Potency [10]: 18.7 µM (active)

CN(NC(=O)CC(=O)NN(C)C(=S)c1ccccc1)C(=S)c1ccccc1
Potency [11]: inactive

CC(=O)Nc1ccc(OC[C@](C)(O)C(=O)Nc2ccc([N+](=O)[O-])c(C(F)(F)F)c2)cc1
Potency [1]: inactive | Potency [11]: inactive | cell viability, % of control (lower = more cytotoxic) [2]: 138% | viability (% of control) [3]: 106% | Potency [4]: inactive | Potency [5]: inactive | Potency [6]: inactive | Potency [7]: inactive | Potency [8]: inactive | Potency [9]: inactive | Potency [12]: inactive | Potency [10]: inactive | Potency [13]: inactive

CC(C)=CCCC(C)=CCCC(C)=CCSc1ccccc1C(=O)O
Potency [11]: inactive

Clc1ccc(-c2nc3sccn3c2C=NOCc2ccc(Cl)c(Cl)c2)cc1
Potency [11]: inactive

COc1cc(N2CCC(N3CCN(C)CC3)CC2)ccc1Nc1ncc(Cl)c(Nc2ccccc2S(=O)(=O)C(C)C)n1
Potency [11]: 5.26 µM (active)

Cc1nc(-c2ccc(-c3ccc(C(=O)N4CCc5cc6c(cc54)C4(CCN(C)CC4)CO6)cc3)c(C)c2)no1
Potency [1]: 23.5 µM (active) | Potency [11]: 26.4 µM (active) | cell viability, % of control (lower = more cytotoxic) [2]: 163% | viability (% of control) [3]: 126% | Potency [5]: inactive | Potency [6]: inactive | Potency [7]: inactive | Potency [8]: inactive | Potency [9]: inactive | Potency [10]: inactive

Cc1cccc(-c2[nH]ncc2-c2ccc3ncccc3n2)n1
Potency [11]: inactive

NC(=O)c1ccc(I)c([N+](=O)[O-])c1
Potency [11]: inactive

COc1nc(-c2ccc3c(c2)OCO3)n(-c2ccc(NC(=O)CSc3ccccc3)cc2)n1
Potency [1]: 20.9 µM (active) | Potency [11]: inactive

CC#C[C@]1(O)CC[C@H]2[C@@H]3CCC4=CC(=O)CCC4=C3[C@H](c3ccc(N(C)C)cc3)C[C@@]21C
Potency [11]: 23.5 µM (active)

NC(=O)c1ccc(N(C(N)=O)c2c(F)cccc2F)nc1-c1ccc(F)cc1F
Potency [11]: inactive

Cc1cc(-c2nnc3n2CCCCC3)c(C)n1-c1ccc(F)cc1
Potency [11]: 0.332 µM (active)

CCOc1ccc(Cc2cc([C@@H]3O[C@H](CO)[C@@H](O)[C@H](O)[C@@H]3O)ccc2Cl)cc1
Potency [11]: inactive

CC(C)(C)C(=O)Oc1ccc2c(c1)nc(NC(=O)c1cccc([N+](=O)[O-])c1)n2CCCO
Potency [11]: inactive

COc1cc2ncnc(Nc3ccc(F)c(Cl)c3)c2cc1NC(=O)C=CCN1CCCCC1
Potency [1]: 9.35 µM (active) | Potency [11]: 18.7 µM (active)

O=C(Nc1cc(Cl)cc2c1[nH]c1cnccc12)c1cccnc1
Potency [11]: 13.2 µM (active)

Cc1cc2c(cc1C1(c3ccc(C(=O)O)cn3)CC1)C(C)(C)CCC2(C)C
Potency [11]: inactive

O=C(Oc1ccc([N+](=O)[O-])cc1)N1CCC(C(O)(c2ccc3c(c2)OCO3)c2ccc3c(c2)OCO3)CC1
Potency [1]: 5.26 µM (active) | Potency [11]: inactive | cell viability, % of control (lower = more cytotoxic) [2]: 40.5% | viability (% of control) [3]: 64.3% | Potency [6]: 16.6 µM (active) | Potency [8]: inactive | Potency [9]: inactive | Potency [12]: inactive | Potency [10]: inactive | Potency [13]: inactive

CCOc1cc(N2CCC(O)CC2)ccc1Nc1ncc2c(n1)N(C)c1ccccc1C(=O)N2C
Potency [1]: 13.2 µM (active) | Potency [11]: 16.6 µM (active)

CN(C)C(=O)c1ccc(S(=O)(=O)c2ccc(NC(=O)[C@@](C)(O)C(F)(F)F)c(Cl)c2)cc1
Potency [1]: 1.66 µM (active) | Potency [11]: inactive

CCNC(=O)c1noc(-c2cc(C(C)C)c(O)cc2O)c1-c1ccc(CN2CCOCC2)cc1
Potency [1]: 0.0015 µM (active) | Potency [11]: 0.0021 µM (active)

CC(C)(Sc1ccc(CCN(CCCCC2CCCCC2)C(=O)NC2CCCCC2)cc1)C(=O)O
Potency [11]: inactive

O=C(O)c1ccc(O)c2ncc(N3CCOCC3)cc12
Potency [11]: inactive

Nc1ccc(-c2ccc3ncc4ccc(=O)n(-c5cccc(C(F)(F)F)c5)c4c3c2)cn1
Potency [1]: 0.0187 µM (active) | Potency [11]: 0.0526 µM (active)

N#Cc1c(O)c2c(-c3ccc(-c4ccccc4O)cc3)csc2[nH]c1=O
Potency [11]: inactive

CCN(c1ccccc1)c1cc(NC)[n+](C)c(C)n1
Potency [1]: 18.7 µM (active) | Potency [11]: 18.7 µM (active)

CC(C)[C@]12O[C@H]1[C@@H]1O[C@]13[C@]1(O[C@H]1C[C@H]1C4=C(CC[C@@]13C)C(=O)OC4)[C@@H]2O
Potency [1]: 0.0042 µM (active) | Potency [11]: 0.0074 µM (active) | Potency [14]: 0.0235 µM (active) | Potency [13]: 0.0118 µM (active)

O=C(Nc1ccc(F)c(C(F)(F)F)c1)Nc1nnc(-c2ccncc2)s1
Potency [1]: 2.09 µM (active) | Potency [11]: 5.9 µM (active)

COc1ccc(-c2c(-c3ccc(O)cc3O)n[nH]c2C)cc1
Potency [11]: 16.6 µM (active)
